Compounds with a hit are over-represented: about 5.3% of the library has one in this group of screens.
Marburg entry inh – Marburg virus entry inhibition. Marburg virus pseudotyped entry inhibition, cell reporter. 300,000 tested, 1.8% active. AID 540276. Potency, µM (highest dose often 37.8 µM), without a hit: top-dose activity change, negative = inhibition, hits mostly inhibitors; calls by dose curve; tested in HEK293 cells
Vaccinia Venus – inhibitors of vaccinia virus (Venus reporter) | AID 720580 | Vaccinia virus Venus reporter expression, fluorescence | 330,000 tested, 0.46% active | Potency, µM (top dose mostly 36.5 µM), without a hit: at the top dose activity change, negative = inhibition, actives largely listed as inhibitors; calls by dose curve; tested in A549 cells; note: nearly all actives have a fitted effect of over 30% in size
Lassa entry inh – blocks Lassa virus binding to or entry into cells | Lassa virus pseudotype entry inhibition, cell reporter | Potency, µM (titrated, usually from 37.9 µM), for inactives: top-dose activity change, negative = inhibition, hits mostly inhibitors | 300,000 tested, 1.2% active; calls by dose curve; tested in HEK293 cells; note: nearly all actives have a fitted effect of over 50% in size
FMDV inh – antivirals against foot and mouth disease virus; FMDV antiviral cell-based qHTS; Potency, µM (highest dose often 57.9 µM), for the others: at the highest dose activity change, negative = inhibition, most hits filed as inhibitors; 410,000 tested, 1.2% active; calls by dose curve; tested in HEK293T cells; note: read-out not given here; nearly all actives have a fitted effect of over 45% in size
VACV mCherry inh – vaccinia inhibition (mCherry reporter); Vaccinia virus mCherry reporter infection, fluorescence; Potency, µM (top dose mostly 36.5 µM), without a hit: top-dose activity change, negative = inhibition, hits mostly inhibitors; 310,000 tested, 0.63% active; calls by dose curve; tested in A549 cells; note: nearly all actives have a fitted effect of over 35% in size
HCV inhibitor – blocks hepatitis C virus | Potency, µM (titrated, usually from 41.8 µM), for the others: at the highest dose activity change, negative = inhibition, usual class: inhibitors | 340,000 tested, 3.4% active | Huh7.5.1 HCVcc-Cre infection, luciferase reporter, 44 h; active = well fitted inhibition curve with a large enough effect; inconclusive = small, poorly fitted or top-dose-only effect, or another doubt; inactive = no such curve, though single readings can be large or run the other way
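Cells (1,000/well) were plated 4 h before compound, then infected with HCVcc-Cre virus (~0.5 moi). After 44 h further culture, infection was read as luciferase luminescence following a 15 min substrate incubation at room temperature.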
Active calls of the source: *; i = inactive; ? = inconclusive; . = no result given; [ ] = remark or other dose. % is set by controls: 0 for no effect and ±100 for the full control effect; potency is the fitted concentration of half-maximal effect.

SMILES	Marburg entry inh	Vaccinia Venus	Lassa entry inh	FMDV inh	VACV mCherry inh	HCV inhibitor
CCOC(=O)c1c(C)oc2c1c1c(c3ccccc32)OCN(CCCC(=O)O)C1	.	.	.	25%	.	10µM*
Cc1noc(C)c1CSc1nc2ccccc2c(=O)n1-c1ccccc1	?	-22%	?	?	.	4µM*
O=C(/C=C/c1ccc([N+](=O)[O-])s1)N1CCCC1	.	13µM*	.	-7%	?	?
CCOc1ccc(NC(=O)Cn2c(=O)n(Cc3ccccc3)c(=O)c3sc4ccccc4c32)cc1	?	-9%[7.34 µM]	0%[46.1 µM]	-19%	2%[7.34 µM]	.
CN1CCCC(CNC(=O)c2cnn(-c3nccc(-c4cccs4)n3)c2C2CC2)C1 (centres undefined)	.	-1%	.	-15%	-12%	.
CC(Oc1ccccc1)C(=O)Nc1nc(-c2ccccn2)cs1 (centres undefined)	-14%[46.1 µM]	?	-19%	-21%	7.1µM*	?
COC(=O)c1ccc(COc2ccccc2/C=C(\C#N)C(=O)Nc2ccccc2C)cc1	0%	-9%	?	19%	-14%	12%
CC1(C)C(=O)C=CC(=O)C(C)(C)C(=O)C=CC(=O)C(C)(C)C2=CC=C(O2)C(C)(C)C(=O)C=CC1=O	?	-2%	-19%	7.9µM*	-10%	?
COc1cc(SC)ccc1C(=O)Nc1cccc(S(=O)(=O)NC2=NCCCCC2)c1	-24%	-15%	-27%[46.1 µM]	?	-2%	-28%
O=C1[C@@H]2[C@H]3[C@H](O)[C@H](O)CC(=NOC[C@@H](O)COCc4ccco4)[C@@H]3CC[C@H]2C(=O)N1C[C@@H]1CCCO1	-1%[14.2 µM]	.	.	.	.	.
Cc1c(NC(=O)/C(C#N)=C/c2c(Oc3ccccc3)nc3ccccn3c2=O)c(=O)n(-c2ccccc2)n1C	?	-8%	-15%	?	-19%	-10%
CCCCc1cc(=O)oc2cc(OCC(=O)N[C@@H](Cc3ccccc3)C(=O)O)ccc12	.	-5%	.	-7%	2%	38%
COc1ccc(CN2C[C@]3(CO)OC(CO)C[C@H]3[S+]2(=O)[O-])cc1 (some centres undefined)	.	.	5%[46.1 µM]	.	.	.
CCCCc1ccc(N/C(N)=N/c2nc(C)cc(C)n2)cc1	?	?	?	25µM*	?	-84%
O=C1CC(=C(c2ccccc2)c2ccccc2)C(=O)N1CCCCN1CCN(c2ccccc2)CC1	?	?	?	-24%	.	1µM*
Nc1nnc(CCCCc2cccs2)o1	9%	10µM*	-12%	-1%	i	-4%
CCOC(=O)/C=C(\C)Sc1cc(O)c2ccccc2c1O	.	.	.	28µM*	.	?
CC(=O)OC[C@H]1O[C@H](CC=NO[C@H](C)c2cn([C@@H]3COC[C@@H]3O)nn2)C=C[C@@H]1OC(C)=O	-12%[14.2 µM]	.	.	.	.	.
CC(=O)c1nc(N2CCN(S(=O)(=O)c3ccc(C)cc3)CC2)c2ccccc2n1	.	-16%	.	.	i	.
COc1ccc(CCNC(=O)[C@H](C)N2C(=O)N3CCc4c([nH]c5ccccc45)[C@@]3(C)C2=O)cc1OC	.	-19%	.	?	-7%	1µM*
CC(=NNC(=S)N1CCN(c2ccccn2)CC1)c1nccs1	?	?	?	-9%	2.8µM*	1.3µM*
CNC(=S)N1N=C(c2ccc(C)cc2)CC1c1ccc(Cl)cc1 (centres undefined)	?	.	9.2µM*	-22%	.	?
Cc1nc2c(-c3ccc(Cl)cc3)c(C)[nH]n2c(=O)c1Cc1ccccc1	4µM*	?	?	-29%	6.3µM*	?
CC(=O)Nc1ccc(NC(=O)COC(=O)c2c3c(nc4ccccc24)CCN(Cc2ccccc2)C3)cc1	?	-29%	?	?	?	13µM*
CN(Cc1ccccc1)C(=O)c1ccc(NC(=O)Cc2ccc(NC(=O)C3CCN(S(=O)(=O)c4cccc([N+](=O)[O-])c4)CC3)cc2)cc1	.	-13%	.	?	?	13µM*
SMILES	Marburg entry inh	Vaccinia Venus	Lassa entry inh	FMDV inh	VACV mCherry inh	HCV inhibitor
O=C1CCCN1CCCN=c1c([N+](=O)[O-])nn(-c2ccc(Cl)cc2)n1O	?	?	?	1%	?	11µM*
CCOC(=O)Cc1ccc(NC(=O)NC(C)c2c(-n3cccc3)sc(C)c2C)cc1 (centres undefined)	?	-10%	.	-12%	-10%	.
O=C(C1CCCCC1)N1C[C@H](O)[C@H](n2cc(-c3ccc(F)cc3)nn2)C[C@@H]1c1ccc(Cl)cc1	7.9µM*	.	.	.	.	.
COc1ccc(OC2CCN(S(=O)(=O)c3ccc(C(C)=O)cc3)CC2)cc1	.	.	.	-21%	.	13µM*
CC(C)C(=O)Nc1nc2cc3c(cc2s1)OCCO3	?	-16%	4.5µM*	-34%	i	?
COc1ccc(CCNC(=O)[C@H](C)N2C(=O)N3CCc4c([nH]c5ccccc45)[C@@]3(C)C2=O)cc1	.	-25%	.	?	-4%	4.5µM*
O=C(CN1CCNCC1)Nc1ccc(Oc2ccccc2)cc1	?	.	-6%	4%	.	7.9µM*
CCc1ccc(CN2CCC(n3nccc3NC(=O)c3ccccc3Cl)CC2)cc1	?	-23%	?	32µM*	-27%	?
Nc1cc(-c2ccc(Br)cc2)nn1S(=O)(=O)c1cccc2nsnc12	.	?	.	-15%	?	11µM*
COc1cc(CNC(C)(C)C)cc(Br)c1OCc1cccs1	?	-19%	?	0%	i	20µM*
CCN(CC)S(=O)(=O)c1ccc(Cl)c(NC(=O)COC(=O)c2cccn2C)c1	?	-29%	-22%	13µM*	?	5.6µM*
CCCc1cc(C(=O)Nc2ccc(C(=O)c3ccccc3)cc2)n(C)n1	.	.	.	?	.	16µM*
Cc1cc(/C=N/Nc2nc(N3CCOCC3)nc(N3CCOCC3)n2)c(C)n1-c1ccccc1	?	-6%	?	-10%	1%	?
CCOC(=O)C1=C(C)n2c(s/c(=C/c3cccc([N+](=O)[O-])c3)c2=O)=NC1c1ccc(O)c(OC)c1 (centres undefined)	?	.	?	?	.	8.9µM*
C=CC[C@@H]1C=CC(O/N=C(\C)CCC(=O)OC[C@H]2O[C@H](C#Cc3ccccc3)C=C[C@@H]2Oc2ccc(C)cc2)[C@@H](CO)O1 (some centres undefined)	29%[14.2 µM]	.	.	.	.	.
CCOC(=O)c1c(-c2ccc(C)o2)csc1NC(=O)CSc1nnc(C)s1	-16%	-4%	-27%	.	-7%	?
O=C(CSc1nc(CCC2CCCC2)nc2ccccc12)NCc1ccc2c(c1)OCO2	13µM*	-22%	?	-3%	-5%	?
COc1ccc(-n2ncc3c(N(C)C4CCCCC4)ncnc32)cc1	.	-22%	.	10µM*	?	7%
CCOC(=O)Cc1csc(NC(=O)/C=C/c2ccc(Cl)cc2)n1	.	.	.	?	.	11µM*
CN(CCc1ccccc1)C(=O)c1ccc(NC(=O)Cc2ccc(NC(=O)C3CCCN(S(=O)(=O)c4cccc([N+](=O)[O-])c4)C3)cc2)cc1 (centres undefined)	.	-18%	.	-29%	?	?
O=C(C[n+]1ccncc1)c1cccc2ccccc12	.	6%	.	.	-9%	.

Compound activity (PubChem BioAssay)
